Measurements from PubChem BioAssay (NCATS).
Values joined by “and” are separate entries in the source; they are usually repeats but may differ in a detail not shown here. Identical values can stand only once. Records with an inconclusive call do not appear. A call without a number means that no potency is given here. More than one record can exist for a structure, and the calls need not agree. Active and inactive are the calls of the source. Calls come from the whole dose curve; as a rule, active = well fitted curve in either direction with a large enough effect (not every such curve was filed as active); inconclusive = small, poorly fitted or top-dose-only effect, or another doubt; inactive = flat fitted curve, though single readings scatter.

The molecules below were run against Mitogen-activated protein kinase 10 (Mus musculus) (UniProt Q61831) (assay: JNK3 AlphaScreen Assay (AID 530;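 note: kinase came from lysate of stimulated human HepG2 cells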)). Details: JNK3 lysate, c-Jun phosphorylation; series mostly up to 57.1 µM.
Source text: NIH Chemical Genomics Center [NCGC]
NIH Molecular Libraries Screening Centers Network [MLSCN]
The c-jun N-terminal kinase (JNK) family are serine/threonine protein kinases that phosphorylate c-jun, a component of the transcription factor […] (AP-1). JNK kinases are members of the mitogen-activated protein kinase family including the extracellular regulated kinases and p38 kinases. Three JNK genes (JNK 1, 2, and 3) have been identified in humans so far. JNK1 and JNK2 have a broad distribution and JNK3 is primarily found in neuronal tissues and cardiac myocytes.
JNK3 has been under consideration as a target for the treatment of neurodegenerative disorders. […] JNK pathway is also involved in pathological process in a mouse model of Parkinson's disease (Xia et al., 2001).
Given these potential tissue distributions and links to neuroprotection, JNK3 inhibitors should provide useful investigational tools to study the role of this kinase in several diseases including, arthritis, stroke, myocardial infarction, ischemic injury and Parkinson's disease.
A homogeneous AlphaScreen is developed to measure the activity of JNK3. AlphaScreen is a two bead-based proximity-dependent chemical energy transfer luminescent assay platform. The phosphorylation of a biotinylated c-jun substrate by JNK3 can be detected with an antibody raised against phosphorylated c-jun. This process brings streptavidin donor beads and Protein-A acceptor beads to within a proximity range of <200 nm, and subsequently lead a chemical luminescent reaction upon exciting donor beads with 680 nm laser excitation light. Inhibition of JNK3 activity by small molecules and subsequent decrease in the antibody binding to biotinylated c-jun could attenuate or abolish this chemical luminescent reaction.
Yang DD, Kuan CY, Whitmarsh AJ, Rincon M, Zheng TS, Davis RJ, Rakic P and Flavell RA (1997) Absence of excitotoxicity-induced apoptosis in the hippocampus of mice lacking the Jnk3 gene. Nature 389:865-870. [PMID: 9349820]
Herdegen T, Claret FX, Kallunki T, Martin-Villalba A, Winter C, Hunter T, and Karin M (1998) Lasting N-terminal phosphorylation of c-Jun and activation of c-Jun N-terminal kinases after neuronal injury. J.Neurosci. 18:5124-5135. [PMID: 9651196]
Xia XG, Harding T, Weller M, Bieneman A, Uney JB and Schulz JB (2001) Gene transfer of the JNK interacting protein-1 protects dopaminergic neurons in the MPTP model of Parkinson's disease. Proc.Natl.Acad.Sci.U.S.A. 98:10433-10438.
NCGC Assay Protocol Summary:
GST-cJun (1-79) (Stratagene, La Jolla CA, #205145) was biotnylated by PerkinElmer (PerkinElmer-BioSignalInc. Montreal, Canada) and was detectable by the streptavidin Donor beads. Anti-(phospho)cJun (Ser73) antibody was from UpState (Charlottesvilles, VA, #06-659). JNK3-containing lysates were generated from HepG2 cells and pre-activated by interleukin1-beta and tumor necrosis factor alpha. All reagents were stored at -20 C before using. Phosphorylated biotinylated-GST-cJun was recognized by Anti-(phospho)cJun (Ser73) antibody and this process brings acceptor and donor beads together. Therefore JNK3 phosphorylation of cJun can be measured by Alpha reading by EnVision (PerkinElmer, Boston, MA).
The composition of kinase buffer was (in mM) 20 tris- HCl (pH 7.6) 10 MgCl2, 1 DTT, and 0.1 Na3VO4 and 0.01% Tween-20. Beads were diluted in detection buffer containing (in mM) 20 tris-HCl (pH 7.7), 20 NaCl and 80 EDTA and 0.3% BSA. The assay was performed at room temperature. All compounds were screened as titrations from 0.6 nM to 46 uM final concentration. The assay was performed in 1536-well format (white solid bottom and untreated) as follows:
Sequence,Parameter,Value,Description
1,Reagent,3 uL,Biotin-GST-cJun, Anti-(phospho)cJun and pre-activated JNK3-containing lysates
2,Compound,23 nL,Final concentration was 0.6nM to 46uM
3,Time,15 minutes,Room Temperature
4,Reagent,1 uL,ATP final concentration 10uM
6,Reagent,0.5 uL,2ng/well bead mixture
[…]
Potency is the fitted concentration of half-maximal effect.

Compound	Potency
O=S(=O)(c1cccc2c(I)cccc12)N1CCCNCC1	inactive
NCCSSCCN	inactive
CC(C)(C=O)Cc1cc(C(C)(C)C)c(O)c(C(C)(C)C)c1	inactive
N[C@H](CCCP(=O)(O)O)C(=O)O	inactive
O=C(O)c1cc([N+](=O)[O-])ccc1NCCCc1ccccc1	inactive
Cn1cc(C2=C(c3ccc(Cl)cc3Cl)C(=O)NC2=O)c2ccccc21	inactive
N#C/C(=C\c1ccc(O)c(O)c1)C(=O)NCCCc1ccccc1	10 µM (active)
CNCC[C@H](Oc1ccc(C(F)(F)F)cc1)c1ccccc1	inactive
CN(C)C(N)=NCCC[C@H](N)C(=O)O	inactive
CCCCCCCC/C=C\CCCCCCCC(=O)NCCO	inactive
N=c1ccn2c(n1)O[C@H]1[C@H](O)[C@@H](CO)O[C@H]12	inactive
O=c1cc(-c2ccccc2)oc2ccccc12	inactive
C=C[C@H]1CN2CC[C@@H]1C[C@@H]2[C@@H](O)c1ccnc2ccc(OC)cc12	inactive
Nc1ccc([N+](=O)[O-])cc1O	inactive
CCCn1c(=O)c2[nH]c(-c3ccc(OCC(=O)NCCN)cc3)nc2n(CCC)c1=O	inactive
O=c1[nH]c2cc([N+](=O)[O-])c([N+](=O)[O-])cc2[nH]c1=O	inactive
NC(=O)C(=O)O	inactive
CCCCCCCCCCCCCCCCCC(=O)O	inactive
Cc1nc2sccn2c(=O)c1CCN1CCC(=C(c2ccccc2)c2ccc(F)cc2)CC1	inactive
O=C1C(SCCO)=C(SCCO)C(=O)c2ccccc21	inactive

Compound	Potency
COC(=O)c1c(C)[nH]c(C)c1C(=O)c1ccccc1Cc1ccccc1	inactive
COc1ccccc1CNCCCCCCNCCCCCCCCNCCCCCCNCc1ccccc1OC	inactive
N=C1N=C(N)c2cc3ccccc3cc21	inactive
NC(N)=NC(=O)c1nc(Cl)c(N2CCCCCC2)nc1N	inactive
Nc1ccc(O)c([N+](=O)[O-])c1	inactive
CN1CCc2ccccc2Cc2[nH]c3ccccc3c2CC1	inactive
Nc1cc(-c2ccncc2)c[nH]c1=O	inactive
CN1CCC[C@H]1c1cccnc1	inactive
S=c1[nH]c2ccccc2s1	inactive
COc1ccccc1N1CCN(CCN(C(=O)c2ccc(I)cc2)c2ccccn2)CC1	inactive
O=C(Nc1ccccc1)c1cc([N+](=O)[O-])ccc1Cl	inactive
Oc1cc2c(cc1O)CN(C(=S)NCCc1ccc(Cl)cc1)CCC2	inactive and 10 µM (active)
NCCNC(=O)c1ncsc1-c1cccc(F)c1	inactive
Cn1c(=O)c2[nH]c(-c3ccccc3)nc2n(C)c1=O	inactive
CN(C)CCC(c1ccc(Cl)cc1)c1ccccn1 (stereo not given)	inactive
NCCCCC(=O)O	inactive
O=C(O)Cc1ccc(-c2ccccc2)cc1	inactive
NO	inactive
O=C(O)CC[C@@H](C(=O)O)N1C(=O)c2ccccc2C1=O	inactive
c1ccc2sc(SSc3nc4ccccc4s3)nc2c1	inactive
